Screens (PubChem)
mHTT CaM bind: mHTT-calmodulin interaction abrogation; 190,000 compounds, 3.6% hits; AlphaScreen His-mHTT/GST-CaM binding, luminescence; P42858; AID 1671202; inhibition, % at 15 µM
Pf apPOL inh: Pf-apPOL DNA polymerase inhibition. Recombinant Pf-apPOL, molecular beacon fluorescence, 1.5 h. inhibition, % at 10 µM. 210,000 compounds, 0.25% hits. AID 1794808
Of the large screens only hits and unclear results are named; the others gave an inactive call; ! = not active in a repeat. The full list was thinned out, with hits kept by preference. Cut-off read from the data, not from the text of the source: active = inhibition above about 50%; inactive = the rest.

Cc1ccc(C(=O)N2CCC(CCNS(=O)(=O)c3ccc(F)c(Cl)c3)CC2)cc1	mHTT CaM bind 61.9
Cc1cc(C)c2c(=O)[nH]c(SCC(=O)c3ccc(O)c(O)c3)nc2n1	none
CC1=CC(=NC(=NS(=O)(=O)c2ccc(C)cc2)c2ccccc2)C(C)=CC1=O	mHTT CaM bind 59.0
O=C(Nc1ccccc1Br)c1c(O)c2cccc3c2n(c1=O)CC3	none
O=C(c1ccncc1)N1CCN(c2[nH]ncc2-c2ccncc2)CC1	none
COC(=O)c1ccc(C(=O)OC)c(NC(=O)N2CC3CCCN3c3ccccc32)c1 (stereo unspecified)	mHTT CaM bind 58
N#CC(=Cc1[nH]c2ccccc2c1O)C(N)=NCCc1ccccc1	none
COc1ccc(OC)c(NC(=O)c2cc(S(=O)(=O)NCc3ccccc3Cl)ccc2F)c1	none
CN1CC=C2C(C#N)=C(N)C(C#N)(C#N)C(c3cccc(Cl)c3)C2C1 (stereo unspecified)	none
N=C(NC(=O)c1cccc(C(F)(F)F)c1)c1ccc(C(F)(F)F)cn1	none (no result: mHTT CaM bind)
CC1Cc2ccccc2N1C(=O)Cc1cc(-c2ccco2)on1 (stereo unspecified)	none
Nc1cc2c3c(cccc3n1)C(=O)c1ccccc1-2	none
O=C(c1cc2cn(C3CC3)cc2s1)N1CCN(C2CCCCC2)CC1	mHTT CaM bind 55
Cc1cc(O)c2c(c1)OC(=Cc1ccco1)C2=O	none
C=CCN(c1ccccc1)S(=O)(=O)c1ccc2[nH]cc(C(=O)NCCCC)c(=O)c2c1	none
O=[N+]([O-])c1ccc(NCCNS(=O)(=O)Cc2ccccc2)c(Cl)c1	none
CN1C(=O)C2CCCCN2c2ccc(C(=O)NCCc3ccco3)cc21 (stereo unspecified)	none
COc1cc(OC)c(NC(=O)N2CCCC2c2c(C)noc2C)cc1Cl (stereo unspecified)	none
COc1ccc(Nc2ccc(C(F)(F)F)cc2[N+](=O)[O-])cc1	mHTT CaM bind 53
Cc1nc(N)sc1-c1csc(Nc2ccc([N+](=O)[O-])cc2)n1	mHTT CaM bind 99
COc1ccc(C2Nc3c(cccc3C(F)(F)F)C3C=CCC32)cc1[N+](=O)[O-] (stereo unspecified)	none
Cc1cc(I)ccc1Nc1c([N+](=O)[O-])cc([N+](=O)[O-])c2cccnc12	none
Cc1sc2ccn(Cc3ccc(F)cc3)c(=O)c2c1C(=O)N1CCCCCC1	mHTT CaM bind 64
CCCN1C(=O)Cc2ccccc2C1C(=O)NCc1ccc(C)c(C)c1 (stereo unspecified)	none
COc1ccc(CC(=O)Nc2nnc(C3CC(=O)N(c4ccccc4)C3)o2)cc1 (stereo unspecified)	mHTT CaM bind 92.5
Cc1noc(C2CCCCN2C(=O)CCC2CCCC2)n1 (stereo unspecified)	none
O=S(=O)(Nc1nc2n(n1)C(c1ccccc1)C=C(c1ccc(Cl)cc1)N2)c1ccccc1 (stereo unspecified)	none
Cc1ccc(N2NC(=O)/C(=C\c3cccc(Br)c3)C2=O)cc1C	mHTT CaM bind 69
C=CCNC(=O)c1nc(N2CCCCC2)c2c(C)c(C)n(-c3ccccc3)c2n1	mHTT CaM bind 89.4
O=c1c(-c2ccc(O)cc2)coc2cc(O)cc(O)c12	none (no result: mHTT CaM bind)
Cc1cccc(N2C(=O)CSC2c2cccc(Br)c2)c1 (stereo unspecified)	none
Cc1ccc(-c2cc(O)cc3sc(=O)oc23)cc1C	mHTT CaM bind 79
O=C(NCCc1c[nH]c2ccccc12)c1cc2nc(-c3cccs3)cc(C(F)(F)Cl)n2n1	mHTT CaM bind 82
CCOc1ccc(N2C(=O)CSC2c2cccc(Cl)c2Cl)cc1 (stereo unspecified)	none
COc1ccc(/C=C2/N=C(c3cccc([N+](=O)[O-])c3C)OC2=O)cc1	none
CC1=C(c2ccc(Cl)cc2)NN=C(N=Cc2ccco2)S1	none
O=C(Nc1ccccc1-c1nc2ccccc2[nH]1)c1ccccc1F	none
COc1cccc(CNC(=O)c2cc3cn(C4CC4)cc3s2)c1	mHTT CaM bind 57
Cc1nc2cccnc2n1C1CCN(C(=O)c2ccccn2)C1 (stereo unspecified)	none
CCC(CO)N=Cc1c(O)n(-c2c(Cl)cccc2Cl)c2ccccc12 (stereo unspecified)	mHTT CaM bind 83
Cc1cccc(OCC(=O)N2CCC3(CC2)NC(=O)N(Cc2cccc(Cl)c2)C3=O)c1	none
O=C1NC(c2cccc(F)c2)Nc2sc3c(c21)CCC3 (stereo unspecified)	none
CC(C)(C)C1CC=C2C(C#N)=C(N)C(C#N)(C#N)C(c3c[nH]c4ccccc34)C2C1 (stereo unspecified)	mHTT CaM bind 98
COCCCN1COc2ccc3c(C)c(-c4ccccc4)c(=O)oc3c2C1	none
Cc1ccc(C(=O)CN2C(=C(O)c3ccccc3)C(=O)c3ccccc3S2(=O)=O)c(C)c1	mHTT CaM bind 59.4
COc1ccc2cc(C(=O)NC(C)=O)c(=Nc3cccc(C(F)(F)F)c3)oc2c1	none
Cc1ccccc1NC(=O)c1csc(-c2ccc(C)n2C)n1	none
Cc1cccc(N(CC(=O)Nc2ccc(F)cc2)S(=O)(=O)c2ccccc2)c1C	mHTT CaM bind 100.2
Cc1ccccc1N1C(=O)NC(=O)/C(=C\c2cn(CC(=O)Nc3ccccc3)c3ccccc23)C1=O	mHTT CaM bind 64.0
COc1ccc2c(c1)CC/C(=C\c1cccn1C)C2=O	none
